Laboratory results reported in PubChem BioAssay AID602438 (Sanford-Burnham Center for Chemical Genomics, 2012).
Several values for one entry are separate records, joined by “and”; a condition that tells them apart may be missing. Identical values can stand only once. Out of some 360,000 compounds screened, about 3,100 (0.86%) were called active. The sample holds actives, similar compounds and a random draw of the others, so the mix is not that of the screen. Values without a mark were called inactive.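 Rule for the calls: active = inhibition or corrected inhibition above about 18%, plus a signal ratio from 0.5 to 1.5 (limit read from the data, passing the limit was not always enough); inactive = the rest.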

biological target: Neuropilin-1 (Homo sapiens) (UniProt O14786); assay: NRP-1/CendR peptide interaction modulators – biochemical, fluorescence polarization, uHTS, primary screen (AID 602438); details: FAM-RPARPAR peptide binding to NRP-1, fluorescence polarization; at 25 µM; stronger effect = higher value
Sequence (O14786 whole entry, looked up): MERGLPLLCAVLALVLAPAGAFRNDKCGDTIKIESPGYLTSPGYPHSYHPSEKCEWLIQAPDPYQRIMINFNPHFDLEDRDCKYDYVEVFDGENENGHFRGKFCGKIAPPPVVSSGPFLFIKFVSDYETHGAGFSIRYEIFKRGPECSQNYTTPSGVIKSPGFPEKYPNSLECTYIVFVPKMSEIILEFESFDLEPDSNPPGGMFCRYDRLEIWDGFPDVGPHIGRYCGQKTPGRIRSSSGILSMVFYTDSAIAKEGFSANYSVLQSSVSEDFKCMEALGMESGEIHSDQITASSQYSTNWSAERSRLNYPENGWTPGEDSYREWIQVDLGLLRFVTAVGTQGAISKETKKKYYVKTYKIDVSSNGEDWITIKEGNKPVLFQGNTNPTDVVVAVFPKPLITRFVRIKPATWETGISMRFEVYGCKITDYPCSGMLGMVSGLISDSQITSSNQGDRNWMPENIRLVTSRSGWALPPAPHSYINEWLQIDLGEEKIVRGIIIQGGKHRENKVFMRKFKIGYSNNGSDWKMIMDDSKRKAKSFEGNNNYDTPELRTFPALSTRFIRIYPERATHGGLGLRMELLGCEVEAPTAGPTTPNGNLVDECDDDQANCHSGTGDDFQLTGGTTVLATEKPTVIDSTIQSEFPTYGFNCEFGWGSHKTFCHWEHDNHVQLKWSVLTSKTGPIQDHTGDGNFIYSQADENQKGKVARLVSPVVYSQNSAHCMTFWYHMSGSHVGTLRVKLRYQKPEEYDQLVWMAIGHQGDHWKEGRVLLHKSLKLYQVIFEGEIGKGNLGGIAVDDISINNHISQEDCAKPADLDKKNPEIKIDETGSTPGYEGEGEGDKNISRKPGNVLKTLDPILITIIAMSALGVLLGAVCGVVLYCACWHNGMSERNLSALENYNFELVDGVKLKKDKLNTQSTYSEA

| SMILES | inhibition |
| --- | --- |
| CC(=O)N/C(=C\c1ccccc1)C(=O)OC(C)C(=O)N(C)c1ccccc1 (configuration not stated) | 6.8% |
| O=C(OCC(=O)N1CCN(c2ccccc2)CC1)c1ccc([N+](=O)[O-])s1 | -3.7% |
| CC(C)(C)OC(=O)C[C@@H]1C/C=C\C[C@@H](CC(=O)N(CCO)Cc2ccccc2)C(=O)N[C@H](Cc2ccccc2)COC1=O | -9.4% |
| Cc1cc(C(=O)COc2ccccc2[N+](=O)[O-])c(C)n1-c1cccc(S(=O)(=O)N2CCOCC2)c1 | -14.8% |
| CCOC(=O)c1cc2n(c1N)-c1ccccc1C2=O | 29.5% (active) |
| Cc1nnc(SC(C)C(=O)Nc2ccc(S(=O)(=O)NC3CCCCC3)cc2)s1 (configuration not stated) | 25.4% (active) |
| Nc1cccc(-c2cncc(N3CCN(Cc4ccccn4)CC3)n2)c1 | 1.6% |
| COc1ccc(OC)c(S(=O)(=O)NCCC(C)C)c1 | 6.4% |
| O=[N+]([O-])c1cc2ccccc2nc1-c1ccccc1 | 20.7% (active) |
| COC(=O)Cc1ccc(OCC(=O)Nc2ccc(OC(F)(F)F)cc2)cc1 | 1.7% |
| Cc1ccc(-c2nc(CS(=O)CC(=O)N3CCN(c4ncccn4)CC3)c(C)o2)cc1 (configuration not stated) | -11.2% |
| C[n+]1ccc(C(=O)NCc2ccccc2)cc1 | 8.4% |
| O=C(c1c(F)cccc1Cl)N1CCN(S(=O)(=O)c2ccc3c(c2)OCCCO3)CC1 | 2.8% |
| Cc1ccc(-n2c(SCC(=O)NCc3ccc4c(c3)OCO4)nnc2-c2cccnc2)c(C)c1 | 8.7% |
| COc1ccc(S(=O)(=O)N2CCCC(C(=O)Nc3ccc(NC(=O)c4ccccn4)cc3)C2)cc1 (configuration not stated) | 0.1% |
| CC1(C)SC2C(NC(=O)COc3ccccc3)C(=O)N2C1C(=O)O (configuration not stated) | -22.6% and -10.8% |
| CCOC(=O)Nc1sc(C(=O)N(C)C)c(C)c1C(=O)OCC | 26.1% (active) |
| Cc1cc(N=CC2=C(O)CCCC2=O)no1 | 10.1% |
| N/C(=N\OC(=O)Cc1ccc([N+](=O)[O-])cc1)c1ccccn1 | -0.7% |

| SMILES | inhibition |
| --- | --- |
| Cc1ccc(C)c(NC(=O)C(c2ccccc2)N2CCN(CC(=O)NC3CC3)CC2)c1 (configuration not stated) | -1.3% |
| CC1CCCC(N2CCN(C(=O)c3ccc(F)cc3)CC2)C1 (configuration not stated) | 1.1% |
| Cc1cc(OCCOc2cccc3cccnc23)c(C)cc1Cl | -14.2% |
| O=C(Cn1ncc2c3ccccc3n(Cc3ccccc3)c2c1=O)NCCCN1CCOCC1 | 8.8% |
| Cc1ccc(-c2noc(-c3ccccc3C(=O)NCC3CCCO3)n2)cc1 (configuration not stated) | 28% (active) |
| CC1CCN(C(=O)/C(=C\c2ccccc2F)NC(=O)c2ccccc2)CC1 | 9.8% |
| COC(=O)c1cccc(NC(=O)CSc2nc(C)cc(=O)[nH]2)c1 | -10.7% |
| C=CCN1CCN(c2ccncc2S(=O)(=O)N2CCN(C)CC2)CC1 | 1.6% |
| CCc1ccccc1NC(=O)CN(C)S(=O)(=O)c1ccc2c(c1)c(=O)n(C)c(=O)n2C | 7.6% |
| CC(NCc1ccccc1OC1CCCC1)c1ccccc1 (configuration not stated) | -0.1% |
| COc1ccc(OCC(=O)NCCc2ccc(S(N)(=O)=O)cc2)cc1 | -12.6% |
| Cc1ccc(O)c(NC(=O)c2cc(-c3ccco3)on2)c1 | -12.1% |
| COc1ccccc1CCNS(=O)(=O)c1cc2c3c(c1)C(C)C(=O)N3CCC2 (configuration not stated) | -11.3% |
| COc1cccc(CNC(=O)CN(C)S(=O)(=O)c2ccc3c(c2)c(=O)n(C)c(=O)n3C)c1 | -1.6% |
| CC(NC(=O)c1cc2cc(Cl)ccc2oc1=N)c1ccccc1 (configuration not stated) | -11% |
| Cc1ccc(Nc2nnc(SC(C)C(=O)NC3CC3)s2)cc1 (configuration not stated) | -8.1% |
| COC(=O)Nc1nc2ccc(Sc3ccccc3)cc2[nH]1 | -0.3% |
| C/C=C/C(=O)Nc1ccc(N2CCN(c3ccc(C(F)(F)F)cn3)CC2)nc1 | 6.8% |
| CC(OC(=O)c1cccnc1Cl)C(=O)NC1CCCCC1 (configuration not stated) | 0.1% |

| SMILES | inhibition |
| --- | --- |
| CCC(C)(C)NC(=O)c1cc([N+](=O)[O-])ccc1N1CCCCC1 | 8.9% |
| COc1ccc(NC(=O)C2C3CCC(O3)C2C(=O)O)cc1OC (configuration not stated) | 4.9% |
| CCOc1ccc(NC(=O)CC(Cc2ccc(Cl)cc2)C(=O)O)cc1 (configuration not stated) | 1.1% |
| O=S(=O)(c1ccccc1)c1nc(-c2ccccc2)oc1NCCCN1CCOCC1 | 28.7% (active) |
| O=[N+]([O-])c1ccc(CN2CC(N3CCC(c4ccccc4)CC3)CS2(=O)=O)cc1 (configuration not stated) | 11.5% |
| O=C1CC2(CCCCC2)Oc2ccc(OCC(=O)N3CCOCC3)cc21 | 0.6% |
| CC(NC(=O)COC(=O)Cn1cc(C(F)(F)F)ccc1=O)c1ccccc1 (configuration not stated) | -13.9% |
| COc1ccc(C(=O)COC(=O)c2ccc([N+](=O)[O-])s2)cc1OC | 24.3% (active) |
| Cc1coc2c(O)cc3c(c12)OC1(N2CCCCC2)C(=O)NCCCC31 (configuration not stated) | 26.1% (active) |
| O=C(CSc1nnc(-c2cccs2)n1Cc1ccco1)c1ccc2c(c1)OCO2 | 37.5% (active) |
| C=C(C)C1CC=C(C)/C(=N\NC(=O)CNc2ccccc2OC)C1 (configuration not stated) | 20.9% (active) |
| O=C1CCN(CCCc2ccccc2)CCN1CCO | 5.5% |
| C=CCOc1nc2c(c(=O)n(C)c(=O)n2C)n1Cc1ccc(Cl)cc1Cl | 7.1% |
| COc1cc([N+](=O)[O-])ccc1NC(=S)N1CCN(c2ccccn2)CC1 | 32.1% (active) |
| CC1(C)S[C@@H]2[C@H](NC(=O)COc3ccccc3)C(=O)N2C1C(=O)OCc1ccccc1 (some centres not stated) | 26.2% (active) |
| CC(C)(C)NC(=O)C(=O)NCc1ccncc1 | -1.7% |
| CC(C)Sc1nc(N)nc2c1ncn2C1OC(CO)C(O)C1O (configuration not stated) | -1.6% |
| CCOC(=O)N1CCN(C(=O)Cn2cnc3ccccc3c2=O)CC1 | 3.1% |
| CCOc1cc(CNCCN(C)C)c(Cl)cc1OCC(=O)NCCc1ccccc1 | -1.5% |
